The other results are listed elsewhere or left out. Inconclusive results are not listed. Values without a mark were called inactive.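 The calls were made as follows: active = compound lowering PGC-1a expression with fitted half-maximal concentration at most twice its top tested dose; inconclusive = flat curve with moderate opposite-direction effect, or poor fit; inactive = the rest.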
Assay: suppression of PGC-1a mRNA in primary hepatocytes, dose response, PGC-1a acetylation activator project, cell-based, primary mouse hepatocytes, RT-qPCR, cherry-pick (AID 743467);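 also: 0% = neutral control wells median and 100% = positive control wells median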
Settings: PGC-1a mRNA qPCR, forskolin, top dose 26 µM, active compounds read high; at 26 µM unless noted
Compound CCOC(=O)c1c(-c2ccc(C)cc2C)csc1NC(=O)CSc1nnnn1C has a max activity (PGC-1a expression decrease) of 87% [at 8 µM].
Work on COc1ccc(Nc2nnc(C)c3ccccc23)cc1 yielded a max activity (PGC-1a expression decrease) of 52.1%.
Compound O=C(NCc1ccccc1)C(c1ccccc1)N(C(=O)c1csnn1)c1ccc(F)cc1 (centres undefined) has a max activity (PGC-1a expression decrease) of 114% [at 8 µM].
CCOC(=O)c1c(NC(=O)CSc2cn(CC)c3ccccc23)sc2c1CCC2 gave a max activity (PGC-1a expression decrease) of 60.3%.
Cc1cc(C(=O)NNS(=O)(=O)c2ccccc2C(F)(F)F)nn1C(C)(C)C showed a max activity (PGC-1a expression decrease) of 22.5% [at 0.0012 µM].
With O=S(=O)(NCc1ccccc1Br)c1ccccc1Br the max activity (PGC-1a expression decrease) was 65.1%.
O=C(NCCC1CCCCN1S(=O)(=O)c1cccs1)C(=O)Nc1ccc(F)cc1F (centres undefined) gave a max activity (PGC-1a expression decrease) of 63.6%.
For CC(C)CCNc1nc(N2CCCC2)c2c(c1C#N)CCN(C)C2, the max activity (PGC-1a expression decrease) was 56.4%.
In the case of CCOc1ccccc1CN1CCN(C2CCC2)CC1CCO (centres undefined), the max activity (PGC-1a expression decrease) is reported as 28.9% [at 8 µM].
In the case of COc1ccc(-n2nnnc2CNC(=O)c2ccc3ccccc3c2)cc1, the max activity (PGC-1a expression decrease) is reported as 86.6% [at 0.0038 µM].
Work on CCC(C)(C)n1nnnc1C(c1ccccc1OC)N1CCSCC1 (centres undefined) yielded a max activity (PGC-1a expression decrease) of 74.7%.
CCCCC(=O)Nc1ccc(C(=O)NCCCn2ccnc2)cc1 showed a max activity (PGC-1a expression decrease) of 68.4% [at 0.011 µM].
For Cc1cc(C)c2c(-n3cccc3)c(C(=O)NNS(=O)(=O)c3ccc(F)cc3)sc2n1, the max activity (PGC-1a expression decrease) was 82.5% [at 8 µM].
Cc1ccc(OCC(=O)NCCCNC(=O)c2cccnc2)cc1C showed a max activity (PGC-1a expression decrease) of 111%.
